Measurements: article PMC4336329 (PLoS ONE, 2015)
The whole screen tested about 310,000 compounds, of which about 14,000 (4.5%) showed an effect of 50% or more. Effects have a minus sign here. This excerpt belongs to a sample that is enriched for strong results.
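Further: peak tail current of the secondary pulse compared with the same well before compound.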

What follows are compounds tested against human ether-à-go-go-related gene (hERG) potassium channel (human, UniProt Q12809) (assay: primary screen, population patch clamp on CHO cells stably expressing hERG; higher = less effect of the substance).
Sequence of human ether-à-go-go-related gene (hERG) potassium channel (Q12809 whole entry, looked up): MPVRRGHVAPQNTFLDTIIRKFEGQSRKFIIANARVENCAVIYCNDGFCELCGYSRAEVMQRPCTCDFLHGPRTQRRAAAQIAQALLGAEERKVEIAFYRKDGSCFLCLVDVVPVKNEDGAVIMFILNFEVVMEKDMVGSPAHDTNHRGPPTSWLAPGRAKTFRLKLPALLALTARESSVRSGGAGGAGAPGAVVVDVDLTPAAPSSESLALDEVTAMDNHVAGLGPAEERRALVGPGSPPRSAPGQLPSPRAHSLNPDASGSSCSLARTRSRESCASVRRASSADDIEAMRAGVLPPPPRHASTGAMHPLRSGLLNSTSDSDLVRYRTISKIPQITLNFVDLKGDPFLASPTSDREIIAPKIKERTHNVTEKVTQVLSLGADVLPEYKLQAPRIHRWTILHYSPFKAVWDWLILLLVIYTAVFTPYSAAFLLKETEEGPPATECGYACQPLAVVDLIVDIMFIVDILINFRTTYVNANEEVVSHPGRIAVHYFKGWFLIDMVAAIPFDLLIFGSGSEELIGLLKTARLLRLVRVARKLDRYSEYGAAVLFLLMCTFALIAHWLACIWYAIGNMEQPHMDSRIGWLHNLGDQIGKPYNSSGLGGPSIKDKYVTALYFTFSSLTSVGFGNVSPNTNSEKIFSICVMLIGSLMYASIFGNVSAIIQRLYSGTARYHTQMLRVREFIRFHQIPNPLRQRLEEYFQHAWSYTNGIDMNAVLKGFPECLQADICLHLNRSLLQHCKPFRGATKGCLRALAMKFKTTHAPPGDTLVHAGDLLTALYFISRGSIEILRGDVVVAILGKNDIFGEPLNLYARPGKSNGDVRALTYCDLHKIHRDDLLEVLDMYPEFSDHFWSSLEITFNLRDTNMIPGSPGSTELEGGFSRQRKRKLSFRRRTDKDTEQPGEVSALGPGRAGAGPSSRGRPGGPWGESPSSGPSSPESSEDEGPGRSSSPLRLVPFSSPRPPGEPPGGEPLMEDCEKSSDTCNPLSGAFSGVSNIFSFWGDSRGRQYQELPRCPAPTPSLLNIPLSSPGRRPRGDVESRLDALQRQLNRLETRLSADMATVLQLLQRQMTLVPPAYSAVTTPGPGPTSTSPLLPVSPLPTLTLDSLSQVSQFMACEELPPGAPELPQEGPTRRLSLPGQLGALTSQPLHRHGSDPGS
In the case of CCOc1ccccc1NC(=O)c1cc(SC)ccc1Cl, the “hERG current change (%, negative = inhibition) at 10uM” value is reported as 50.4%.
With O=C(O)CCC(=O)N1CCC(n2nnc3cc(C(F)(F)F)ccc32)CC1 the “hERG current change (%, negative = inhibition) at 10uM” value was 10.5%.
With COc1cccc(NC(=O)c2oc3ccccc3c2NC(=O)c2ccc3c(c2)OCO3)c1 the “hERG current change (%, negative = inhibition) at 10uM” value was 5.18%.
With O=[N+]([O-])c1cccc(CN2CCN(c3cccc4[nH]ccc34)CC2)c1 the “hERG current change (%, negative = inhibition) at 10uM” value was -7.67%.
With CCOc1cc2c(cc1OCC)-n1cccc1C(c1cc(C)c(OC)cc1C)NC2.Cl (centres unmarked) the “hERG current change (%, negative = inhibition) at 10uM” value was -62.1%.
In the case of CCOc1ccc(OCCC(=O)N(CC)CC(=O)Nc2c(F)cccc2F)cc1, the “hERG current change (%, negative = inhibition) at 10uM” value is reported as -60.2%.
With COc1ccccc1N1CCN(C(=O)c2sc3ncnc(N4CCN(c5ccccn5)CC4)c3c2C)CC1 the “hERG current change (%, negative = inhibition) at 10uM” value was -18.8%.
With CC(=O)Nc1ccc2nc(CN3CCN(CC=C(C)C)C(CCO)C3)ccc2c1 (centres unmarked) the “hERG current change (%, negative = inhibition) at 10uM” value was 11.5%.
In the case of CN(C)S(=O)(=O)c1ccc(C(=O)Nc2nnc(-c3ccco3)o2)cc1, the “hERG current change (%, negative = inhibition) at 10uM” value is reported as 12.4%.
CC1(C)CC2CC(C)(CN2C(=O)C23CCC(C)(C(=O)C2)C3(C)C)C1 (centres unmarked) was tested, and the “hERG current change (%, negative = inhibition) at 10uM” value was -4.28%.
For Cc1ccccc1OCC(=O)N(Cc1nc(-c2ccccc2)no1)C(C)C, the “hERG current change (%, negative = inhibition) at 10uM” value was -15%.
For CN1CCCN(C(=O)/C=C/c2ccc(F)cc2)CC1, the “hERG current change (%, negative = inhibition) at 10uM” value was -23.7%.
In the case of COc1ccc(CCNC(=O)Cc2ccc([N+](=O)[O-])cc2)cc1OC, the “hERG current change (%, negative = inhibition) at 10uM” value is reported as -11.6%.
In the case of CC(C)NC(=O)C(=O)NCCN1CCN(S(=O)(=O)c2ccc(Cl)cc2)CC1, the “hERG current change (%, negative = inhibition) at 10uM” value is reported as -33.3%.
For Cc1ccc(C(=O)NCC(=O)OCC(=O)c2ccc3c(c2)NC(=O)CO3)cc1C, the “hERG current change (%, negative = inhibition) at 10uM” value was -5.7%.
With CCOc1ccc2nc(N3CCCC(C(=O)NCCCN4CCCCC4)C3)sc2c1 (centres unmarked) the “hERG current change (%, negative = inhibition) at 10uM” value was -64.8%.
With COc1ccc(NC(=O)C(=O)NNC(=O)C(C)Oc2ccc(Cl)cc2Cl)cc1 (centres unmarked) the “hERG current change (%, negative = inhibition) at 10uM” value was 19%.
For Cc1ccc(C(=O)CCC(=O)OCC(=O)Nc2ccc3[nH]c(=O)[nH]c3c2)cc1, the “hERG current change (%, negative = inhibition) at 10uM” value was 14%.
O=C(COc1ccccc1)N1CCc2ccccc2C1 was tested, and the “hERG current change (%, negative = inhibition) at 10uM” value was 10%.
With O=C(c1cccs1)N(Cc1cc2ccccc2[nH]c1=O)c1ccccc1 the “hERG current change (%, negative = inhibition) at 10uM” value was -11.8%.
With CCC[N+]1(CC#CCC(c2ccccc2)c2ccccc2)CCCCC1.[Br-] the “hERG current change (%, negative = inhibition) at 10uM” value was -66.7%.
In the case of O=C(NCCCn1ccnc1)c1cccc(Cl)c1, the “hERG current change (%, negative = inhibition) at 10uM” value is reported as 0.459%.
With Cc1sc2ncnc(N/N=C/c3cccc(O)c3)c2c1C the “hERG current change (%, negative = inhibition) at 10uM” value was -61.9%.
In the case of C=CCSc1nnc(NC(=O)c2cccc(S(=O)(=O)N3CCOCC3)c2)s1, the “hERG current change (%, negative = inhibition) at 10uM” value is reported as -11.1%.
For CN1CCN(C(=O)c2cc([N+](=O)[O-])cc([N+](=O)[O-])c2)CC1, the “hERG current change (%, negative = inhibition) at 10uM” value was 16.7%.
With O=C(CN1CCCCCC1)Nc1ccc([N+](=O)[O-])cc1Br the “hERG current change (%, negative = inhibition) at 10uM” value was 6.13%.
With O=C(/C=C/c1ccc(Cl)cc1)Nc1ccccc1N1CCOCC1 the “hERG current change (%, negative = inhibition) at 10uM” value was 2.84%.
In the case of CC(C)Cc1ccc(CN2CCCC(NC(=O)CCN3CCCO3)C2)cc1 (centres unmarked), the “hERG current change (%, negative = inhibition) at 10uM” value is reported as -43.4%.
In the case of CCOC(=O)CSc1ccc2nnc(-c3cccnc3)n2n1, the “hERG current change (%, negative = inhibition) at 10uM” value is reported as -31%.
With COc1ccc(OC)c(NC(=O)CSc2ccc3nnc(-c4ccccn4)n3n2)c1 the “hERG current change (%, negative = inhibition) at 10uM” value was -69%.
COc1ccc(C2=NOC(Cn3nc(C(=O)NCC4CC4)cc3-c3ccccc3)C2)cc1 (centres unmarked) was tested, and the “hERG current change (%, negative = inhibition) at 10uM” value was -65%.
Cl.OC(COc1ccccc1)CN1CCN(Cc2ccc3c(c2)OCO3)CC1 (centres unmarked) was tested, and the “hERG current change (%, negative = inhibition) at 10uM” value was -60.5%.
For CCn1c(SCc2ccc([N+](=O)[O-])cc2)nnc1C(C)NC(=O)c1ccccc1Br (centres unmarked), the “hERG current change (%, negative = inhibition) at 10uM” value was -27.6%.
With C=CCN(C(=O)CCC(=O)Nc1cc(C)on1)C(C(=O)NC1CCCC1)c1ccc(CC)cc1 (centres unmarked) the “hERG current change (%, negative = inhibition) at 10uM” value was -17.5%.
For CCn1cc(S(=O)(=O)Nc2nc3ccc(OC)cc3s2)cn1, the “hERG current change (%, negative = inhibition) at 10uM” value was 19.7%.
With CCN(CC(=O)NCc1ccc(Cl)cc1)C(=O)/C=C/c1ccccc1 the “hERG current change (%, negative = inhibition) at 10uM” value was -46%.
With O=C(CN1CCc2ccccc2C1)Nc1ccc(Br)cc1 the “hERG current change (%, negative = inhibition) at 10uM” value was -34.2%.
For Cc1c(C(=O)c2ccccc2C(=O)O)sc2ccccc12, the “hERG current change (%, negative = inhibition) at 10uM” value was 15%.
In the case of O=C(OCC1OC(n2ccc(=O)[nH]c2=O)C(O)C1OC(=O)c1ccccc1)c1ccccc1 (centres unmarked), the “hERG current change (%, negative = inhibition) at 10uM” value is reported as -67.9%.
In the case of O=C(O)CNC(=O)/C(=C\c1ccc2c(c1)OCO2)NC(=O)c1ccc(Br)cc1, the “hERG current change (%, negative = inhibition) at 10uM” value is reported as 8.77%.
With CNCCOc1ccc(Cl)c(Cl)c1.O=C(O)C(=O)O the “hERG current change (%, negative = inhibition) at 10uM” value was 12.8%.
For Cc1ccc(CNS(=O)(=O)c2ccc3c(c2)NC(=O)C(C)S3)cc1 (centres unmarked), the “hERG current change (%, negative = inhibition) at 10uM” value was -1.22%.
With COC(=O)CN1CCN(C(c2ccccc2)c2ccccc2)CC1 the “hERG current change (%, negative = inhibition) at 10uM” value was 5%.
For COc1ccc(CNC(=O)CN(Cc2ccc(OC)cc2)C(=O)c2csnn2)cc1, the “hERG current change (%, negative = inhibition) at 10uM” value was -57.5%.
With Cl.c1ccc(CN2CCOCC2)cc1 the “hERG current change (%, negative = inhibition) at 10uM” value was 22%.
CN1C(=O)c2ccccc2Sc2ccc(NC(=O)NC3CC3)cc21 was tested, and the “hERG current change (%, negative = inhibition) at 10uM” value was -11%.
In the case of CSCC[C@H](NC(=O)Nc1cccc(C(F)(F)F)c1)C(=O)O, the “hERG current change (%, negative = inhibition) at 10uM” value is reported as -0.0702%.
In the case of CCCCC(=O)N1CCCC(c2nc3c(nnn3Cc3cc(C)ccc3C)c(=O)[nH]2)C1 (centres unmarked), the “hERG current change (%, negative = inhibition) at 10uM” value is reported as -52.2%.
For Cc1cc(S(=O)(=O)N2CCCC(N(C)CCc3ccccn3)C2)c(C)s1 (centres unmarked), the “hERG current change (%, negative = inhibition) at 10uM” value was -46.6%.
C/C(=N/NS(=O)(=O)c1ccc(C)cc1)c1ccc(NC(=O)C(F)(F)F)cc1 was tested, and the “hERG current change (%, negative = inhibition) at 10uM” value was 10.7%.
With CCS(=O)(=O)NCC(c1cccnc1)N1CCN(c2ccccc2)CC1 (centres unmarked) the “hERG current change (%, negative = inhibition) at 10uM” value was -28.1%.
Cc1cccc(C)c1NC(=O)COC(=O)c1ccc2c(c1)OCO2 was tested, and the “hERG current change (%, negative = inhibition) at 10uM” value was -4.84%.
In the case of CCCN1CCN(CC(=O)Nc2nc3ccccc3s2)CC1, the “hERG current change (%, negative = inhibition) at 10uM” value is reported as -49.9%.
CNC(=O)CSc1nnc(-c2cccnc2)n1-c1ccc(C)cc1 was tested, and the “hERG current change (%, negative = inhibition) at 10uM” value was 13.6%.
With Cc1oc(-c2cccc(Cl)c2)nc1CN1CCC(C(=O)N2CCN(c3ccccc3F)CC2)CC1 the “hERG current change (%, negative = inhibition) at 10uM” value was -69.1%.
In the case of CCC(CC)c1nnc(NC(=O)c2c(-c3ccccc3)noc2C)s1, the “hERG current change (%, negative = inhibition) at 10uM” value is reported as -9.78%.
